{"source": "PubChem BioAssay AID894", "about": "(National Center for Advancing Translational Sciences (NCATS), 2007)", "note": "“And” between values parts separate entries of the source, which are not always exact repeats. Identical values can stand only once. Among all 150,000 compounds or so, about 6,500 (4.3%) were called active. Another 12% or so got no clear call; they are omitted. Only a selection was taken, and actives are over-represented in it overall. Unmarked numbers belong to inactive results. Calls come from the whole dose curve; as a rule, active = well fitted inhibition curve with a large enough effect (not every such curve was filed as active); inconclusive = small, poorly fitted or top-dose-only effect, or another doubt; inactive = no such curve, though single readings can be large or run the other way. % is set by controls: 0 for no effect and ±100 for the full control effect; potency is the fitted concentration of half-maximal effect.", "data": [{"biological_target": "15-hydroxyprostaglandin dehydrogenase [NAD(+)] (Homo sapiens) (UniProt P15428)", "sequence (P15428 whole entry, looked up)": "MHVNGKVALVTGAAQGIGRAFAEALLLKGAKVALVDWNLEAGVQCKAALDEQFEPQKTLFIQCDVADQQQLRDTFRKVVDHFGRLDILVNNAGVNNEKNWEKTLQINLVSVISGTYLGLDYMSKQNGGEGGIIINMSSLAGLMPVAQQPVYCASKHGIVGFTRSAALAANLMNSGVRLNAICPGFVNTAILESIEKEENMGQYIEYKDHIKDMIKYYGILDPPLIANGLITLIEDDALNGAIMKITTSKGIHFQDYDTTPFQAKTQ", "test": "qHTS Assay for Inhibitors of HPGD (15-Hydroxyprostaglandin Dehydrogenase)", "conditions": "purified HPGD, NADH fluorescence kinetic, PGE2 substrate; activity change, negative = inhibition: active compounds read low", "text": "Human 15-Hydroxyprostaglandin dehydrogenase (HPGD) catalyzes the inactivation of prostaglandin E2, and plays a major role in cancer biology by antagonizing the oncogenic potential of cyclooxygenase type 2 (COX2). Assays are available, based on absorbance/fluorescence increase of NADH with the substrate 15-OH prostaglandin E2. References 1. Myung SJ, Rerko RM, Yan M, Platzer P, Guda K, Dotson A, Lawrence E, Dannenberg AJ, Lovgren AK, Luo G, Pretlow TP, Newman RA, Willis J, Dawson D, Markowitz SD. 15-Hydroxyprostaglandin dehydrogenase is an in vivo suppressor of colon tumorigenesis. […] 2. Yan M, Rerko RM, Platzer P, Dawson D, Willis J, Tong M, Lawrence E, Lutterbaugh J, Lu S, Willson JK, Luo G, Hensold J, Tai HH, Wilson K, Markowitz SD. 15-Hydroxyprostaglandin dehydrogenase, a COX-2 oncogene antagonist, is a TGF-beta-induced suppressor of human gastrointestinal cancers. Proc Natl Acad Sci U S A. 2004 Dec 14;101(50):17468-73. 3. Yang L, Amann JM, Kikuchi T, Porta R, Guix M, Gonzalez A, Park KH, Billheimer D, Arteaga CL, Tai HH, Dubois R, Carbone DP, Johnson DH. Inhibition of Epidermal Growth Factor Receptor Signaling Elevates 15-Hydroxyprostaglandin Dehydrogenase in Non-Small-Cell Lung Cancer. Cancer Res. 2007 Jun 15;67(12):5587-5593. Inhibition of HPGD activity was screened by utilizing prostaglandin as an electron donor and NAD+ as an electron acceptor/cofactor. An increase in the fluorescence intensity due to conversion of NAD+ to NADH was used to measure the enzyme activity. NIH Chemical Genomics Center [NCGC] Structural Genomics Consortium [SGC]\nBuffer: 50 mM Tris-HCl, 0.01% Tween 20, pH 8. Enzyme Buffer: 50 mM Tris-HCl, 0.5 mM NAD+ and 0.01% Tween 20, pH 8. Reagents/Controls: Buffer in columns 3 and 4 as negative control (no enzyme). Substrate/cofactor solution: 1 mM NAD+ and 30 uM prostaglandin (Sigma, prostaglandin E2, # P5640) final concentrations dispensed throughout the plate. Enzyme: 20 nM HPGD final concentration in columns 1, 2, 5-48. Column 1 and 2 is neutral (100% activity). A titration of control inhibitor GW5074 (G6416 Sigma-Aldrich, St. Louis, MO) top concentration 10 mM in DMSO, then 1:2 dilution for a total of 16 concentrations in duplicate) was pin-transferred into column 2. Assay Steps: Three uL of enzyme were dispensed to 1536-well Greiner black solid bottom plates. Compounds and control inhibitor (23 nL) were transferred via Kalypsys PinTool. The plates were incubated for 15 min at room temperature, and then 1 uL of substrate/cofactor solution was added to start the reaction. The plates were immediately transferred to and read 5 times every 30 seconds on ViewLux High-throughput CCD imager (Perkin-Elmer) using 360 nm excitation and 450 nm emission fluorescence protocol. The fluorescence intensity difference between the last and the first time points was used to compute reaction progress.", "values": [{"smiles": "CC(=O)c1c(O)c(C)c(O)c(Cc2c(O)c3c(c(C(=O)/C=C/c4ccccc4)c2O)OC(C)(C)C=C3)c1O", "activity change, negative = inhibition": "-19.2% and -15.4%"}, {"smiles": "CCCCCCCCCCCCCC(=O)O[C@@H]1[C@@H](C)[C@@]2(O)[C@@H](C=C(CO)C[C@]3(O)C(=O)C(C)=C[C@@H]23)[C@@H]2C(C)(C)[C@]12OC(C)=O", "activity change, negative = inhibition": "-19%"}, {"smiles": "CC(C)(O)c1[se]c2ccccc2c1I", "activity change, negative = inhibition": "-24.2%"}, {"smiles": "CC(C)(O)/C=C\\C(=O)[C@](C)(O)[C@H]1[C@H](O)C[C@]2(C)[C@@H]3CC=C4[C@@H](C=C(O)C(=O)C4(C)C)[C@]3(C)C(=O)C[C@@]12C", "activity change, negative = inhibition": "-9.86%"}, {"smiles": "CC(=C1C(=O)c2ccccc2C1=O)N1CCN(CCN=Cc2c(O)n(C)c(=O)n(C)c2=O)CC1", "activity change, negative = inhibition": "-26.9%"}, {"smiles": "Cc1ccc(Cn2c(C)c3cnn(CC(=O)N4CCC5(CC4)OCCO5)c(=O)c3c2C)cc1", "activity change, negative = inhibition": "-21.8%"}, {"smiles": "Cc1cccc2c3c(ccc12)C1=C(C(=O)C3=O)C(C)CO1", "note": "(configuration not stated)", "Potency": "17.8 µM (active)"}, {"smiles": "O=[N+]([O-])c1ccc(Cl)c(Cl)c1", "activity change, negative = inhibition": "-4.16%"}, {"smiles": "O=C(NCc1cccs1)c1ccc(Br)o1", "Potency": "20 µM (active)"}, {"smiles": "CCNC[C@H](O)c1cccc(O)c1", "activity change, negative = inhibition": "-6.69%"}, {"smiles": "Cc1cc(-c2n[nH]c(=S)n2-c2ccc(C)c(C)c2)no1", "Potency": "5.62 µM (active)"}, {"smiles": "C=CCSSCC=C", "Potency": "8.91 µM (active)"}, {"smiles": "O=c1c2ccccc2nc(-c2ccc(Cl)cc2Cl)n1-c1ccncc1", "activity change, negative = inhibition": "-1.06%"}, {"smiles": "C1CC[C@H]([C@@]23C[C@H](C[C@H]4CCCN[C@H]42)[C@@H]2CCCCN2C3)NC1", "activity change, negative = inhibition": "-4.36%"}, {"smiles": "Cc1nc2ccccn2c1P(=S)(N1CCCCC1)N1CCCCC1", "activity change, negative = inhibition": "-26.7%"}, {"smiles": "CCCCCCCCc1[se]c2ccccc2c1Br", "activity change, negative = inhibition": "1.04%"}, {"smiles": "OC(Cn1c2ccccc2c2ccccc21)C[n+]1ccccc1", "note": "(configuration not stated)", "activity change, negative = inhibition": "-3.99%"}, {"smiles": "Fc1ccc(C(OCCN2CCN(C/C=C\\c3ccccc3)CC2)c2ccc(F)cc2)cc1", "activity change, negative = inhibition": "-13.4%"}, {"smiles": "CC(Cl)Cl", "activity change, negative = inhibition": "-8.77%"}, {"smiles": "O=C(O)C1C2CCC(O2)C1C(=O)O", "note": "(configuration not stated)", "activity change, negative = inhibition": "-2.85%"}, {"smiles": "CCCCC/C=C\\C/C=C\\C/C=C\\C=C\\[C@H](CCCC(=O)O)OO", "activity change, negative = inhibition": "-9.41%"}, {"smiles": "CCN1CCN(C(=O)Cc2coc3cc(C)cc(C)c23)CC1", "activity change, negative = inhibition": "-14.1%"}, {"smiles": "O=C1/C(=C\\c2ccc3c(c2)OCO3)N2CCC1CC2", "Potency": "25.1 µM (active)"}, {"smiles": "CC(=O)O[C@H]1CC[C@@]2(C)[C@@H](CC[C@H]3[C@H]2CC(=O)[C@]2(C)[C@@H]3C[C@@H](N3CC3)[C@H]2C(C)=O)C1", "activity change, negative = inhibition": "-8.48%"}, {"smiles": "Cc1ccc(N(C)C(=O)Oc2cccc3ccc(C)nc23)cc1", "activity change, negative = inhibition": "-1.1%"}, {"smiles": "CC(C)(c1ccc(OC[C@@H]2CO2)cc1)c1ccc(OC[C@H]2CO2)cc1", "Potency": "12.6 µM (active)"}, {"smiles": "O=C(OCC1O[C@@H](OC(=O)c2cc(O)c(O)c(O)c2)[C@@H](OC(=O)c2cc(O)c(O)c(O)c2)[C@@H](OC(=O)c2cc(O)c(O)c(O)c2)[C@@H]1OC(=O)c1cc(O)c(O)c(O)c1)c1cc(O)c(O)c(O)c1", "note": "(some centres not stated)", "Potency": "10 µM (active)"}, {"smiles": "O=c1c2ccccc2nc(-c2ccco2)n1-c1ccc(Br)cn1", "activity change, negative = inhibition": "-7.61%"}, {"smiles": "COc1c(O)ccc2c1-c1c3c(cc4c1C(C2)N(C)CC4)OCO3", "note": "(configuration not stated)", "activity change, negative = inhibition": "-4.96%"}, {"smiles": "Cc1nc2nc(C)c(CCC(=O)N3CCC4(CC3)OCCO4)c(C)n2n1", "activity change, negative = inhibition": "-4.62%"}, {"smiles": "Cc1ccc(N2C(=O)NC(=O)C(CCc3ccncc3)(Cc3cccc(Cl)c3Cl)C2=O)cc1", "note": "(configuration not stated)", "activity change, negative = inhibition": "-5.28%"}, {"smiles": "C[C@@]12CCC3C(CC[C@@H]4CC(O)CC[C@@]34C)C1CCC2O", "note": "(some centres not stated)", "activity change, negative = inhibition": "-3.43%"}, {"smiles": "CCCCC/C=C\\C/C=C\\C/C=C\\CCCCCCC(=O)NCCO", "activity change, negative = inhibition": "-7.26% and -18.7%"}, {"smiles": "Cc1noc(C)c1CSc1nc2cc(S(=O)(=O)N3CCOCC3)ccc2o1", "Potency": "7.94 µM (active)"}, {"smiles": "CCC(C)C(=O)O[C@@H]1C[C@@]2(C)C(c3ccoc3)OC(=O)CC23OC2(C)O[C@@]14[C@@]1(C)C(CC(=O)OC)C5(C)CC1(O)C(O)(C5OC(=O)C1(C)OC1C)C(OC(C)=O)[C@@]34O2", "note": "(some centres not stated)", "activity change, negative = inhibition": "-23.2%"}, {"smiles": "CNCC[C@H](Oc1ccc(C(F)(F)F)cc1)c1ccccc1", "activity change, negative = inhibition": "-9.03% and -8.03% and -3.66%"}, {"smiles": "CC(=O)OC1C2CCC3C1(CC(O)[C@@]1(O)[C@@H](CC(O)C1(C)C)[C@]3(C)O)C[C@@]2(C)O", "note": "(some centres not stated)", "activity change, negative = inhibition": "-0.742%"}, {"smiles": "CN[C@@H]1C[C@H]2O[C@@](C)([C@@H]1OC)n1c3ccccc3c3c4c(c5c6ccccc6n2c5c31)C(=O)NC4", "activity change, negative = inhibition": "-25.7%"}, {"smiles": "CC(C)N(CC#CCC1(O)c2ccccc2-c2ccccc21)C(C)C", "activity change, negative = inhibition": "-8.59%"}, {"smiles": "CCOC(=O)c1ncn2c1[C@@H]1CCCN1C(=O)c1cc(OC)ccc1-2", "activity change, negative = inhibition": "-9.65%"}, {"smiles": "NCCc1ccc(S(=O)(=O)F)cc1", "activity change, negative = inhibition": "-8.88%"}, {"smiles": "C=CC#N", "activity change, negative = inhibition": "-3.54%"}, {"smiles": "N[C@H](Cc1o[nH]c(=O)c1Cl)C(=O)O", "activity change, negative = inhibition": "0.654%"}, {"smiles": "COC(=O)N(c1ccc(OC)cc1)P1(=S)OCCC(C)O1", "note": "(configuration not stated)", "Potency": "4.47 µM (active)"}, {"smiles": "Cc1cccc(N2C(=O)NC(=O)/C(=C\\c3cnn(-c4ccccc4)c3)C2=O)c1", "Potency": "10 µM (active)"}, {"smiles": "NCCc1c[nH]c2ccc(O)cc12", "activity change, negative = inhibition": "-4.55% and -5.27% and -12.4%"}, {"smiles": "CC12CN3CC(C)(CN(C1)C3c1cccs1)C2", "note": "(configuration not stated)", "activity change, negative = inhibition": "-2.07%"}]}]}
